# Measured values reported in ChEMBL document CHEMBL4513216, “Probing the Open Global Health Chemical Diversity Library for Multistage-Active Starting Points for Next-Generation Antimalarials” (ACS Infect Dis, 2020).
# The campaign covered roughly 68,000 compounds. About 2,700 (4%) showed an effect of 50% or more. The entries come from a sample that favours strong results as a whole.
# Test system: Plasmodium berghei
# Assay: Screen against P. berghei liver stage (PbLuc), transformed with Luciferase, at 2uM
# Format: functional, HepG2
# Settings: tested at 2 uM
row,Structure (SMILES),INHIBITION [%]
1,CCn1cc(CN2CCc3nc(-c4ccccn4)nc(O)c3C2)cn1,57.4
2,CC(C)Cc1cc(NC(=O)c2ccc3[nH]nnc3c2)n(C)n1,50.61
3,O=C(CCNS(=O)(=O)c1ccc(Cl)cc1)NCc1ccoc1,-29.08
4,CCNC(=O)O[C@H]1COCCN(c2nc3ccccc3s2)C1,29.85
5,O=c1[nH]nc2c(S(=O)(=O)N3CCCCC3)cccn12,6.33
6,Cc1nc(=O)c(CC(=O)N2C[C@H]3CC[C@@H](C2)N(CC2CCC2)C3)c[nH]1,68.39
7,Cc1noc(CCCC(=O)N2CCCCC2CNS(C)(=O)=O)n1 (stereo not given),30.58
8,Cn1nc(CN2CCOCC2)c2c1CN(Cc1ccsc1)C2,57.85
9,Cc1ccccc1[C@@H]1CN(C(=O)c2ccc3[nH]nnc3c2)C[C@H]1C(=O)O,-45.64
10,NC(=O)N1CCc2ncc(CNC(=O)CC3CC3)n2CC1,25.08
11,CC(=O)N1CCN([C@@H]2CCC[C@@H](NC(=O)c3cccnc3)[C@H]2O)CC1,20.44
12,O=C(CCc1cccs1)Nc1ccnn1C1CCS(=O)(=O)C1 (stereo not given),-28.15
13,O=C(Nc1ccc2c(c1)OCO2)Nc1cnn(C2CCOCC2)c1,-59
14,CCc1n[nH]c(C(=O)NCCn2nccc2C)c1C,20.71
15,COc1cc2c(cc1-c1nc3c(cnn3C(C)C)[nH]1)OCO2,60.13
16,CC(C)c1nnc2n1CCN(CC(=O)N1CCc3ccccc3C1)C2,54.92
17,CCN(CC)[C@@H]1CN(C(=O)c2ccc(C#N)cc2)[C@@H]2CCCO[C@H]12,-58.31
18,CCOCC(O)CN1CCN(C(=O)Cc2ccc3c(c2)CCC3)CC1 (stereo not given),24.88
19,CCN(Cc1ccccc1)C(=O)CN1CCOC(Cn2cncn2)C1 (stereo not given),32.41
20,O=C(CCc1ccccc1)NCC(O)c1c(F)cccc1F (stereo not given),-17.44
21,Cc1cc(CCC2CN(Cc3ccccc3C(=O)O)CCO2)ncn1 (stereo not given),0.3
22,Cc1ncc(S(C)(=O)=O)c(N(C)CCCc2cnn(C)c2)n1,13.95
23,CC(C)CNc1nnc(SC(C(=O)NCc2cccnc2)C(C)C)s1 (stereo not given),-16.56
24,CCc1ccc(-c2cn3c(C(=O)NCC(C)C(=O)NC)csc3n2)cc1 (stereo not given),8.54
25,Cc1c(C2CCCN(C(=O)c3cccnc3)C2)n2c(nc1=O)CCC2 (stereo not given),-16

row,Structure (SMILES),INHIBITION [%]
1,Cc1cccc(S(=O)(=O)N2C[C@@H]3C[C@@H](c4nc(C)no4)O[C@@H]3C2)c1,0.8
2,CN(C)S(=O)(=O)N1CCCCCC1c1cc(-c2ccc(F)cc2)no1 (stereo not given),6.64
3,CS(=O)(=O)N[C@@H]1CCO[C@]2(CCN(C(=O)c3cnccn3)C2)C1,9.14
4,COc1ccccc1CCNC(=O)N(C)C(C)CS(C)(=O)=O (stereo not given),50.46
5,O=C(NCC1(c2ccc(F)cc2)CCCC1)N1CCOC(CO)C1 (stereo not given),12.41
6,CCN1CCc2c(CNC(=O)c3nccn3C)cncc2C1,10.71
7,CC(NC(=O)N1CCC(OCc2ccccc2)CC1)c1nncn1C (stereo not given),29.11
8,CC[C@@H](c1ccccc1)n1c(CCN)n[nH]c1=O,31.69
9,CN(CCc1cccc2ccccc12)Cc1nc(N)nc(N(C)C)n1,-3.1
10,OC(CNCc1ccccc1C(F)(F)F)c1ccccc1 (stereo not given),-2.86
11,CC(CNCC1(S(C)(=O)=O)CCOCC1)c1ccc(F)cc1 (stereo not given),29.28
12,CCCNC(=O)C(C)Oc1ccccc1 (stereo not given),64.08
13,OCC1CCCCN1Cc1cc(O)c2cccc(F)c2n1 (stereo not given),24.36
14,Cc1ccc(S(=O)(=O)N2CCC(S(=O)(=O)c3nncn3C)CC2)cc1C,-19.3
15,O=C(c1cn(-c2ccccc2)nn1)N1CCCC(n2cccn2)C1 (stereo not given),-3.05
16,CC(=O)c1cn(CC(=O)NC(C(=O)O)C(C)C)c2ccccc12 (stereo not given),-7.53
17,COCCN1C[C@H]2CN(C(=O)C3CC3)CCN2C1=O,14.65
18,O[C@@H]1C[C@@H](c2nc(Cc3ccccc3)no2)N(Cc2ccc(F)cc2)C1,30.63
19,O=C(Cc1ccc2c(c1)OCO2)N1CCCN(c2nccs2)CC1,79.21
20,Cc1nc([C@H]2C[C@@H]3CCN(Cc4cnn(C)c4)C[C@H]3O2)sc1C,-19.14
21,COc1cccn(Cc2nnc(-c3cccc(F)c3)o2)c1=O,25.02
22,Cn1c(CN2CCCCC2)cc(=O)c(O)c1CN1CCCCC1,14.97
23,C=C(C)COc1ccccc1C(=O)N(C)C(C)c1c(C)n[nH]c1C (stereo not given),29.81
24,NC(=O)NC(=O)CCSc1ccccc1Cl,12.14
25,CCc1c(C(=O)N2CC(C)OC(C)(C)C2)cnn1-c1ccccn1 (stereo not given),24.23

row,Structure (SMILES),INHIBITION [%]
1,Cc1nc(O)c2c(n1)CCN(Cc1cc(C)sc1C)CC2,-0.21
2,CCCC(N)CNS(=O)(=O)Cc1cccc(C#N)c1 (stereo not given),22.07
3,CC(C)C(C)(C#N)NC(=O)Cn1cc(Cl)cn1 (stereo not given),26.74
4,Cc1ncsc1CN1C[C@@H]2CN(Cc3cccnc3)CCO[C@@H]2C1,54.13
5,Cc1c(-c2cnn(C)c2)nc(N)c(C#N)c1-c1ccc(CO)o1,55.7
6,CCc1nc(C2CCCN(C(=O)c3ccc(Cl)cc3)C2)no1 (stereo not given),9.82
7,O=C(NCC1CC1)[C@H]1C[C@H]2OCC[C@H]2N(Cc2ccsc2)C1,-12.09
8,Nc1ncc(-c2ccc(F)cc2)c(C2CCCNC2)n1 (stereo not given),54.2
9,Cc1cccc(CN2C[C@@H]3CN(C(=O)[C@H]4CCCO4)C[C@@H]3C2=O)c1,19.64
10,Cn1ccnc1-c1ccc(NCc2cn3c(n2)SCC3)nn1,-75.92
11,NC(=O)C1CCN(C(=O)c2cccn2Cc2cccs2)CC1,3.97
12,Cc1nn(C)c2ncnc(N3CCCC(OCc4cccnc4)C3)c12 (stereo not given),70.81
13,Cc1nccn1C1CCCN(C(=O)c2ccc3cc[nH]c3c2)C1 (stereo not given),74.35
14,COCCCN(C)C(=O)c1cccc(Nc2cnccn2)c1,-5.53
15,O=C(c1ccc[nH]1)N1CCc2c(COCc3ccncc3)cncc2C1,-18.76
16,Cc1nc2cc(C(=O)N3C[C@@H](NS(C)(=O)=O)[C@H](C(C)C)C3)ccc2[nH]1,-1.71
17,O=C(CN1CCOC(Cn2cccn2)C1)NCc1ccccn1 (stereo not given),-12.75
18,COc1ccc2cnn(CC(=O)NC3CCCC3)c(=O)c2c1OC,45.14
19,COC[C@]1(O)CCN(c2cc(N3CCOCC3)ncn2)CC1(C)C,-18.81
20,Cc1nnc(CN2CCCC2c2ccc(Cl)c(Cl)c2)o1 (stereo not given),-107.58
21,Cc1nc(C2CCCN2CC(=O)N2CCc3ccccc32)no1 (stereo not given),47.93
22,Cc1nc(CN(C)C(=O)c2cccc(CC3CCNCC3)c2)no1,24.36
23,Cc1ccn2c(=O)cc(CSCC(=O)Nc3nnc(C(C)C)s3)nc2c1,4.89
24,Cc1cnn(CCCNC(=O)NC(C)C(=O)Nc2ccccc2)c1 (stereo not given),-17.39
25,O=C(Cc1ccc2c(c1)CCO2)N1CCN(c2nccs2)CC1,-11.34

row,Structure (SMILES),INHIBITION [%]
1,CNC(=O)[C@@H]1C[C@H]2CN(C(=O)c3ccco3)C[C@H]2N1C(C)C,-11.99
2,CCn1c(CN2CCN(C(=O)C3CCC3)CC2)nc2c(F)cccc21,10.22
3,COc1coc(CN2CCCC(CCc3ccc(F)cc3)C2)cc1=O (stereo not given),30.44
4,Cc1noc(C(C)Nc2ccc3c(c2)CCC3)n1 (stereo not given),-46.99
5,O=S(=O)(NC1CCCN(c2ncccn2)C1)N1CCCCCC1 (stereo not given),-56.93
6,O=C(CCCc1ccccn1)N1CCCC1c1noc(C2CC2)n1 (stereo not given),30.91
7,CCCC(=O)NS(=O)(=O)c1ccc(C#N)c(C(F)(F)F)c1,4.68
8,Cc1nc(C)n(CC(=O)N2CCc3ncc(Cl)cc3C2)n1,44.9
9,CCc1cc(N(C)Cc2[nH]nc3c2CCC3)nc(N2CCOCC2)n1,33.9
10,COc1c(CNCCC(=O)NC2CCCCC2)c(C(C)C)nn1C,64.16
11,CC(C)c1sc(Cl)nc1C(=O)N1CCN(c2ccccn2)CC1,20.42
12,COc1cccc(OCC2CCCN(C(=O)c3cnn(C)c3)C2)c1 (stereo not given),29.13
13,Cc1cnn(CC2CCCN2C(=O)c2ccc(C(N)=O)cn2)c1 (stereo not given),40.29
14,CNC(=O)CCN1CCCC1c1ccccc1Br (stereo not given),51.76
15,CCC1(C)Cc2ccccc2-c2nc(NCCCO)nc(O)c21 (stereo not given),44.7
16,O=C1OCCN1CCc1nc(-c2cc3c4c(c2)CC(=O)N4CCC3)cs1,78.51
17,CCc1ncnc2c1CCN(S(=O)(=O)c1ccccc1)CC2,5.44
18,COc1cccc(CC2(C(=O)O)CCN(c3nccs3)CC2)c1,50.59
19,Cc1cnc(C(=O)N2C[C@@H]3CC[C@H]2CN(c2cnccn2)C3)cn1,53.98
20,Cc1n[nH]c(C)c1NC(=O)C1CCCN(C(=O)NCC(C)C)C1 (stereo not given),52.95
21,O=S(=O)(Cc1ccccc1CN1CC[C@H](CO)[C@H](O)C1)c1ccccc1,48.21
22,CCN(Cc1ccncc1)C(=O)c1cn(CCCc2ccccc2)nn1,30.42
23,O=C(N1CCCC1)N1CCCC2(CCN(c3ccsc3)C2=O)C1 (stereo not given),45.82
24,COc1ccc(C[C@H]2CN(C(=O)c3ccn(C)n3)CC[C@H]2OC)cc1,15.57
25,CN(C)CCCNCCC(Cc1ccccc1)C1CCOC(C)(C)C1 (stereo not given),-18.52
